From the supplement of paper PMC10849652
Of roughly 7,900 targets only a part is listed; those with a hit were picked by preference. About 0.6% of all pairs of compound and target were hits. Unmarked numbers belong to inactive results.

Sequence of UniProt Q8NHS3 (Q8NHS3 whole entry, looked up): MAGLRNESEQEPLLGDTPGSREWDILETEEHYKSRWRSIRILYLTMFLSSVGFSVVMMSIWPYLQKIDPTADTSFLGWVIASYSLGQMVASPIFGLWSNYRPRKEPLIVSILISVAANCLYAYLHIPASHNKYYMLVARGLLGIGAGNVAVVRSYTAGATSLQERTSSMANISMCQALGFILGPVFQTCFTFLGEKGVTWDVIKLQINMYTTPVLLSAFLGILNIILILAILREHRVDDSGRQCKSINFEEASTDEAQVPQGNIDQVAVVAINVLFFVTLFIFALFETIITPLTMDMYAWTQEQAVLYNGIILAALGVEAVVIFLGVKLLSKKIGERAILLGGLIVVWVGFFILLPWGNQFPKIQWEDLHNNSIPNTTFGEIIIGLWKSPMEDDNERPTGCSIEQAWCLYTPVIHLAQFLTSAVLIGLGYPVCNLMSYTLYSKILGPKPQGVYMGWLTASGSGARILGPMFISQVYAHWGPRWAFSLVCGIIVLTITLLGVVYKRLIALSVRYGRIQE
Sequence of UniProt Q6UB28 (Q6UB28 whole entry, looked up): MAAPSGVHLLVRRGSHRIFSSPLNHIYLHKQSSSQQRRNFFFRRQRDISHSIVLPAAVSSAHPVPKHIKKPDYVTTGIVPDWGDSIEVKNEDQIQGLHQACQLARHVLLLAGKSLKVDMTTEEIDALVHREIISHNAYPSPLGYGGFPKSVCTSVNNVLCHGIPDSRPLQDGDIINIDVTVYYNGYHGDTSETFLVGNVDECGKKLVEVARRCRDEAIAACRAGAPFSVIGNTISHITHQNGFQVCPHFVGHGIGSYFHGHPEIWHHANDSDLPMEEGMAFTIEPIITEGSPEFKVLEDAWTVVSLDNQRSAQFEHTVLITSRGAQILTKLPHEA
Sequence of UniProt Q9Y2E5 (Q9Y2E5 whole entry, looked up): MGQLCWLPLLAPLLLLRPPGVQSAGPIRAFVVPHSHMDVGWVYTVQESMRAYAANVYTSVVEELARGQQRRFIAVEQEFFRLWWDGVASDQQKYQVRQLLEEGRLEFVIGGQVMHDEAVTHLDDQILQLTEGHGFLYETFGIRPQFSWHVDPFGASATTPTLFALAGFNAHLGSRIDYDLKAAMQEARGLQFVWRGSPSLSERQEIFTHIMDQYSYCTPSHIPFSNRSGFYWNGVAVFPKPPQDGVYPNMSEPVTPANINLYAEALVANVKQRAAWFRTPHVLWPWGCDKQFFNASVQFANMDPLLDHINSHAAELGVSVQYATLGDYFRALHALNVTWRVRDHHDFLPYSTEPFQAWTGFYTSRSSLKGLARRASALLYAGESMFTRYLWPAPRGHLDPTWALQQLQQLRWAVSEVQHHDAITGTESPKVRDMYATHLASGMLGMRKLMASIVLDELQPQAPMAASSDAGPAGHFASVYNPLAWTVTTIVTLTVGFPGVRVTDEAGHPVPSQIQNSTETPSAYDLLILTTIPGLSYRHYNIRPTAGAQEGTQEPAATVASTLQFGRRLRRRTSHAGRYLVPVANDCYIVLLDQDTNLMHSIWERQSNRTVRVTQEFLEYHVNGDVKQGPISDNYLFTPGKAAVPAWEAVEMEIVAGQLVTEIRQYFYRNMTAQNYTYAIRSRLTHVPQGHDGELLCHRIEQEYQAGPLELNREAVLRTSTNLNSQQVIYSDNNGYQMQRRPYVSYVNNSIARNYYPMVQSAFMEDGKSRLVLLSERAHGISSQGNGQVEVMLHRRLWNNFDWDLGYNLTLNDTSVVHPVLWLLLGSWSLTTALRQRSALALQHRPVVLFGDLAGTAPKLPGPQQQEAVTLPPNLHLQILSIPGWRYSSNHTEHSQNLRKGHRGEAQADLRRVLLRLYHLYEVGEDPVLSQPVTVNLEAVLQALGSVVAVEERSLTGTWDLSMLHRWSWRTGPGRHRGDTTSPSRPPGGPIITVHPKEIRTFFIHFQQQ
Sequence of UniProt Q96GX5 (Q96GX5 whole entry, looked up): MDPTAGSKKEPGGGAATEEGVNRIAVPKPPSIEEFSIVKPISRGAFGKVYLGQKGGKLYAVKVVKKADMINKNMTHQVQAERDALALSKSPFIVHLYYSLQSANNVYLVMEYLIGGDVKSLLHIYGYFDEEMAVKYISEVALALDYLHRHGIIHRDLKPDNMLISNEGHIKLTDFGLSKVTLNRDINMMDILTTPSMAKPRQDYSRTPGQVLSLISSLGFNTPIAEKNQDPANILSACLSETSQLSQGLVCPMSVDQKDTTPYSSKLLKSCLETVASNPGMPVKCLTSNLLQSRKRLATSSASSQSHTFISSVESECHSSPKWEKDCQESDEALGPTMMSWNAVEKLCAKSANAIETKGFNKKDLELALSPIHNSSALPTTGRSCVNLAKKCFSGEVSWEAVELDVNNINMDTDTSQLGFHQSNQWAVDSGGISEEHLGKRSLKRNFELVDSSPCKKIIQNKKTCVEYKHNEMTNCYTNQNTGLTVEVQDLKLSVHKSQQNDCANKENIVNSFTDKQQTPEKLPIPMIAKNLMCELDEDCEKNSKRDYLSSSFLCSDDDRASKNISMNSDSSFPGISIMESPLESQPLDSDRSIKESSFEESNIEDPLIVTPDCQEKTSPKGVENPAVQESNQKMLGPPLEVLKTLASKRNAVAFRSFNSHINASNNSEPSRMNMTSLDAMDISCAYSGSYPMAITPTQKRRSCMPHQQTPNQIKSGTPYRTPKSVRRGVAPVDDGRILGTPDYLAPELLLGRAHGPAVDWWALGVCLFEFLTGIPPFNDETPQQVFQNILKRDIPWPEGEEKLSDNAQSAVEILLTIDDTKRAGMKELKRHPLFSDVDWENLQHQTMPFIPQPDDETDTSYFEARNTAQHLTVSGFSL
Sequence of UniProt Q96PV6 (Q96PV6 whole entry, looked up): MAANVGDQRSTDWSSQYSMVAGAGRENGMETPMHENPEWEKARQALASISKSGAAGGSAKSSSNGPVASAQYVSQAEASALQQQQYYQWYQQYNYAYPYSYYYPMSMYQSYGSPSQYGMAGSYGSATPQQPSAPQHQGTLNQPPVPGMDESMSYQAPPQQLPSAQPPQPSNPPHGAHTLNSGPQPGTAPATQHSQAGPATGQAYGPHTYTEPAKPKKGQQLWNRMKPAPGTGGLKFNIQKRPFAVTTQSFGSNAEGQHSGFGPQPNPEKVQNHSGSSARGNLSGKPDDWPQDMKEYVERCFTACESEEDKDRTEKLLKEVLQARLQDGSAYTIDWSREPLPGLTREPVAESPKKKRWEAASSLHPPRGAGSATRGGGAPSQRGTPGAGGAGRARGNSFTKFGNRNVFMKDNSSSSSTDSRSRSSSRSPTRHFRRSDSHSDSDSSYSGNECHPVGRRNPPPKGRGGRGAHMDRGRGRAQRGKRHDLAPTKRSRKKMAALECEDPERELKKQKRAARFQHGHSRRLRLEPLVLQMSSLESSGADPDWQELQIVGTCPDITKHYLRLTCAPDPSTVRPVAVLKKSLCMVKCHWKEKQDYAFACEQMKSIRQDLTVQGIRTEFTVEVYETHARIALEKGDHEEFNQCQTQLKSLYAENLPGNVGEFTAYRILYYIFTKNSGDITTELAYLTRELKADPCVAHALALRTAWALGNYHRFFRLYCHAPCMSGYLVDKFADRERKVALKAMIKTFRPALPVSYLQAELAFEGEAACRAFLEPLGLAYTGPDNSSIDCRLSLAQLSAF
Sequence of UniProt Q16539 (Q16539 whole entry, looked up): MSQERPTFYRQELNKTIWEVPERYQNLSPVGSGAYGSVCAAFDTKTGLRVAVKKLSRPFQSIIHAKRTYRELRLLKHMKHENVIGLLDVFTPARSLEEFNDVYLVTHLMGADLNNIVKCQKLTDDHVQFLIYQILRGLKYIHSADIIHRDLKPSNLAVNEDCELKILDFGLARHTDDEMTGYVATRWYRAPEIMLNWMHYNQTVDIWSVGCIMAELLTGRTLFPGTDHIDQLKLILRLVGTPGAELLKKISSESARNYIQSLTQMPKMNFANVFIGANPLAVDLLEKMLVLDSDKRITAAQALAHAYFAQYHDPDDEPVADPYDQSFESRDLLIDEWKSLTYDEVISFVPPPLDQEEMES
Sequence of UniProt Q15528 (Q15528 whole entry, looked up): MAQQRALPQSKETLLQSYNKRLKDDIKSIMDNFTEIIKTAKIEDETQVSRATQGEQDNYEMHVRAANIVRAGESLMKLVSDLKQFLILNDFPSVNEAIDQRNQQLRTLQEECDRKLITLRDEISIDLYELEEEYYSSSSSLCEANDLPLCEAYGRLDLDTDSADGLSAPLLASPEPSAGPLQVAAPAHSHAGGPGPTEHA
Sequence of UniProt Q96G25 (Q96G25 whole entry, looked up): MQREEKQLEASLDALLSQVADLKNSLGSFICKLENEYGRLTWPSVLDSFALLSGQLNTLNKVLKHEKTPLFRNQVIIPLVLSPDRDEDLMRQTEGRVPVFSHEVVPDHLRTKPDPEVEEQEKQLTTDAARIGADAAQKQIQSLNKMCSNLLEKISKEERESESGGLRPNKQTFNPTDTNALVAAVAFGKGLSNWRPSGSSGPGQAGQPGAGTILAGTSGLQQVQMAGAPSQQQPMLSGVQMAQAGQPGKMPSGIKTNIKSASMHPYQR
Sequence of UniProt Q92604 (Q92604 whole entry, looked up): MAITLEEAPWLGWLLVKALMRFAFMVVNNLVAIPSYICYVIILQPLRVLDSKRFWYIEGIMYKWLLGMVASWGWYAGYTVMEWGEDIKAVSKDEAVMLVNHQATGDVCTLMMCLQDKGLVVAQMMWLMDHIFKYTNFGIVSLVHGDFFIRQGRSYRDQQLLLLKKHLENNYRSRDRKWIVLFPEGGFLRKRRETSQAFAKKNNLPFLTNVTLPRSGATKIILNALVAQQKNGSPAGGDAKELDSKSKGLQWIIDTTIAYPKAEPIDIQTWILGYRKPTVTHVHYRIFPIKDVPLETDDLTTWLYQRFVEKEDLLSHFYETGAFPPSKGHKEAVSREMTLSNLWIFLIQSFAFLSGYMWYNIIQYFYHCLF
Sequence of UniProt Q96LU5 (Q96LU5 whole entry, looked up): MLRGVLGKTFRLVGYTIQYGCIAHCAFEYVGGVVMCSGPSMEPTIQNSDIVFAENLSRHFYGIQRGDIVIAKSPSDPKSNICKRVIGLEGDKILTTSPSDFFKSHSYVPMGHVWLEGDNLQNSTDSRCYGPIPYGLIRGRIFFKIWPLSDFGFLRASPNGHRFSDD

Each target was assayed with CNC(=O)C1=CC=CC=C1NC2=NC(=NC=C2Cl)NC3=C(C=C(C=C3)N4CCOCC4)OC (assay: log2 fold change, soluble protein after heating vs DMSO (PISA); higher = thermal stabilisation; K562 cells, 10 uM, 30 min; active = over 0.2 and 3.5 SD of the protein, either way, in both replicates (recomputed)).
Method in brief: (§1)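 K562 cells at 2×10^6 cells/mL were treated with 10 μM compound for 30 min. Aliquots were heated for 3 min across 48°C-58°C, pooled, and extracted in PBS with 0.5% NP-40 at 4°C; soluble protein was the supernatant after 21,000xg for 90 min. Soluble protein was quantified by TMTpro 16plex LC-MS/MS with channel sums equalised, and reported as log2 fold change in thermal stability against DMSO controls, with values from duplicates.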
MAPK14 (UniProt Q16539) was tested, and the log2 fold change was 0.546.
In the case of ITM2B (UniProt Q9Y287), the log2 fold change is reported as 0.06.
Target METAP1D (UniProt Q6UB28) has a log2 fold change of 0.036.
In the case of IL27RA (UniProt Q6UWB1), the log2 fold change is reported as 0.056.
LPGAT1 (UniProt Q92604) showed a log2 fold change of 0.073.
Target MED12 isoform 2 (UniProt Q93074) has a log2 fold change of 0.303.
For KMT2C isoform 3 (UniProt Q8NEZ4), the log2 fold change was 0.009.
LUM (UniProt P51884) gave a log2 fold change of 0.085.
ITPRID2 (UniProt P28290) was tested, and the log2 fold change was -0.299.
Target LRBA, A0A494BZW2 has a log2 fold change of -0.368.
For IMMP1L (UniProt Q96LU5), the log2 fold change was -0.01.
KIF3B (UniProt O15066) gave a log2 fold change of 0.069.
For MED8 isoform 2 (UniProt Q96G25), the log2 fold change was 0.039.
Target MFSD8 (UniProt Q8NHS3) has a log2 fold change of -0.003.
For MED22 (UniProt Q15528), the log2 fold change was -0.051.
In the case of MARK2 (UniProt E9PC69), the log2 fold change is reported as -1.12 (active).
Work on ING5 (UniProt Q8WYH8) yielded a log2 fold change of -0.147.
MCM10 (UniProt Q7L590) showed a log2 fold change of 0.014.
MBLAC1 (UniProt A4D2B0) gave a log2 fold change of 0.049.
Work on MAGEA8 (UniProt P43361) yielded a log2 fold change of 0.123.
For MELK (UniProt Q14680), the log2 fold change was -0.347.
With KCNK5 (UniProt O95279) the log2 fold change was -0.05.
MAN2B2 (UniProt Q9Y2E5) was tested, and the log2 fold change was 0.035.
Work on LENG8 (UniProt Q96PV6) yielded a log2 fold change of -0.125.
Work on LRFN1 (UniProt Q9P244) yielded a log2 fold change of -0.24.
For MASTL (UniProt Q96GX5), the log2 fold change was 0.054.
For MCOLN3 (UniProt Q8TDD5), the log2 fold change was -0.141.
In the case of IP6K1 (UniProt Q92551), the log2 fold change is reported as 0.331.
In the case of MED25 isoform 3 (UniProt Q71SY5), the log2 fold change is reported as -0.014.
With KXD1 (UniProt Q9BQD3) the log2 fold change was 0.008.
Work on MED17 (UniProt Q9NVC6) yielded a log2 fold change of -0.049.
Target MAP4 isoform 5 (UniProt P27816) has a log2 fold change of 0.13.
ILRUN (UniProt Q9H6K1) gave a log2 fold change of 0.023.

Each target was assayed with CNC(=O)c1ccc(Nc2ncc(C(F)(F)F)c(NCc3nccnc3N(C)S(C)(=O)=O)n2)cc1 [defactinib] in the same assay as above.
Method in brief: as §1
For MAPK14 (UniProt Q16539), the log2 fold change was -0.137.
ITM2B (UniProt Q9Y287) gave a log2 fold change of -0.007.
With METAP1D (UniProt Q6UB28) the log2 fold change was 0.013.
Target IL27RA (UniProt Q6UWB1) has a log2 fold change of -0.097.
With LPGAT1 (UniProt Q92604) the log2 fold change was -0.184.
KMT2C isoform 3 (UniProt Q8NEZ4) showed a log2 fold change of -0.043.
LUM (UniProt P51884) showed a log2 fold change of -0.071.
In the case of ITPRID2 (UniProt P28290), the log2 fold change is reported as -0.158.
With IMMP1L (UniProt Q96LU5) the log2 fold change was 0.011.
In the case of KIF3B (UniProt O15066), the log2 fold change is reported as 0.028.
MED8 isoform 2 (UniProt Q96G25) showed a log2 fold change of -0.031.
Work on MFSD8 (UniProt Q8NHS3) yielded a log2 fold change of -0.008.
In the case of MED22 (UniProt Q15528), the log2 fold change is reported as -0.043.
With MARK2 (UniProt E9PC69) the log2 fold change was -0.07.
Work on MCM10 (UniProt Q7L590) yielded a log2 fold change of 0.018.
Work on MBLAC1 (UniProt A4D2B0) yielded a log2 fold change of 0.003.
In the case of MAGEA8 (UniProt P43361), the log2 fold change is reported as -0.267.
In the case of MAP4K4 isoform 6 (UniProt O95819), the log2 fold change is reported as -0.012.
In the case of MAN2B2 (UniProt Q9Y2E5), the log2 fold change is reported as -0.009.
For MFSD11 (UniProt O43934), the log2 fold change was -0.033.
In the case of LENG8 (UniProt Q96PV6), the log2 fold change is reported as -0.316.
With LRFN1 (UniProt Q9P244) the log2 fold change was -0.048.
With MASTL (UniProt Q96GX5) the log2 fold change was 0.037.
In the case of MED25 isoform 3 (UniProt Q71SY5), the log2 fold change is reported as -0.045.
Work on KXD1 (UniProt Q9BQD3) yielded a log2 fold change of -0.03.
For MED17 (UniProt Q9NVC6), the log2 fold change was -0.021.
ILRUN (UniProt Q9H6K1) showed a log2 fold change of -0.036.

What follows are targets tested with CNCc1ccc(-c2[nH]c3cc(F)cc4c3c2CCNC4=O)cc1 [rucaparib] in the same assay as above.
Method in brief: as §1
With MAPK14 (UniProt Q16539) the log2 fold change was -0.02.
Work on MAP4K2 (UniProt Q12851) yielded a log2 fold change of -0.003.
Target ITM2B (UniProt Q9Y287) has a log2 fold change of 0.007.
METAP1D (UniProt Q6UB28) gave a log2 fold change of -0.074.
IL27RA (UniProt Q6UWB1) gave a log2 fold change of -0.03.
LPGAT1 (UniProt Q92604) was tested, and the log2 fold change was 0.036.
Work on MED12 isoform 2 (UniProt Q93074) yielded a log2 fold change of 0.137.
For KMT2C isoform 3 (UniProt Q8NEZ4), the log2 fold change was -0.043.
With LUM (UniProt P51884) the log2 fold change was -0.167.
For ITPRID2 (UniProt P28290), the log2 fold change was -0.019.
With LRBA, A0A494BZW2 the log2 fold change was -0.055.
In the case of IMMP1L (UniProt Q96LU5), the log2 fold change is reported as -0.039.
KIF3B (UniProt O15066) showed a log2 fold change of -0.189.
In the case of MED8 isoform 2 (UniProt Q96G25), the log2 fold change is reported as 0.04.
Target MFSD8 (UniProt Q8NHS3) has a log2 fold change of 0.039.
Work on MED22 (UniProt Q15528) yielded a log2 fold change of 0.021.
With MARK2 (UniProt E9PC69) the log2 fold change was 0.187.
Target ILF3 (UniProt Q12906) has a log2 fold change of 0.384.
For ING5 (UniProt Q8WYH8), the log2 fold change was 0.129.
With MCM10 (UniProt Q7L590) the log2 fold change was -0.021.
With MBLAC1 (UniProt A4D2B0) the log2 fold change was 0.023.
Work on MAGEA8 (UniProt P43361) yielded a log2 fold change of -0.012.
KIZ (UniProt Q2M2Z5) was tested, and the log2 fold change was -0.027.
For MAP4K4 isoform 6 (UniProt O95819), the log2 fold change was 0.067.
In the case of MELK (UniProt Q14680), the log2 fold change is reported as 0.125.
KCNK5 (UniProt O95279) gave a log2 fold change of 0.05.
For MAN2B2 (UniProt Q9Y2E5), the log2 fold change was -0.158.
Target MFSD11 (UniProt O43934) has a log2 fold change of -0.002.
For LENG8 (UniProt Q96PV6), the log2 fold change was 0.044.
For LRFN1 (UniProt Q9P244), the log2 fold change was 0.062.
In the case of MASTL (UniProt Q96GX5), the log2 fold change is reported as -0.17.
In the case of MCOLN3 (UniProt Q8TDD5), the log2 fold change is reported as -0.275.
For IP6K1 (UniProt Q92551), the log2 fold change was -0.045.
With MARCHF3 (UniProt Q86UD3) the log2 fold change was 0.
In the case of MED25 isoform 3 (UniProt Q71SY5), the log2 fold change is reported as 0.104.
For KXD1 (UniProt Q9BQD3), the log2 fold change was -0.051.
In the case of MED17 (UniProt Q9NVC6), the log2 fold change is reported as 0.109.
Work on MAP4 isoform 5 (UniProt P27816) yielded a log2 fold change of 0.046.
ILRUN (UniProt Q9H6K1) showed a log2 fold change of 0.037.
